Most compounds without a hit are left out; they make up all but 12% or so of the library.
CHX counter = affects cycloheximide protein synthesis inhibition readout, counter-screen. cell reporter, cycloheximide protein synthesis inhibition counterscreen. max response, %. 300,000 tested, 12% active. AID 2314; in the data active = max response mostly above about 13%, no sharp cut-off; inactive = mostly below about 14%; also: read at 38.3 µM for the half of the compounds with a filed dose; 0% is about no effect
Sm TGR block = blocks Schistosoma mansoni thioredoxin glutathione reductase; Q962Y6; purified TGR, DTNB reduction, TNB absorbance 405 nm; Potency, µM (highest dose often 114 µM), without a hit: at the top dose activity change, negative = inhibition, most hits filed as inhibitors; 360,000 tested, 3% active; active = well fitted inhibition curve with a large enough effect; inconclusive = small, poorly fitted or top-dose-only effect; inactive = no such curve, though single readings can be large or run the other way; also: potency is read from the fitted curve at half-maximal effect; % is scaled to controls: 0 for no effect and ±100 for the full control effect; nearly all actives have a fitted effect of over 60% in size
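TGR 20 nM + NADPH 100 uM (dispensed conc.), cpd preinc 15 min RT; start with NADPH (500 uM addition) then DTNB (15 mM addition). Kinetic TNB absorbance, 405 nm filter. Four-parameter Hill fit across titration.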
Shiga inhibitor = blocks Shiga toxin action in Vero cells. Vero cells, Shiga toxin protein synthesis inhibition reporter. inhibition, % at 38.7 µM. 290,000 tested, 9.2% active. AID 2315; in the data active = inhibition mostly above about 28%, no sharp cut-off; inactive = mostly below about 43%; also: 0% is about no effect
FMDV antiviral = blocks foot and mouth disease virus | Potency, µM (doses to about 57.9 µM), for inactives: at the highest dose activity change, negative = inhibition, hits mostly inhibitors | 410,000 tested, 1.2% active | AID 1159524 | FMDV antiviral cell-based qHTS; calls by dose curve; tested in HEK293T cells; also: read-out not given here; potency is read from the fitted curve at half-maximal effect; % is scaled to controls: 0 for no effect and ±100 for the full control effect; nearly all actives have a fitted effect of over 45% in size
The depositor's hits bear a star; ? = inconclusive; · = no result shown; [ ] = dose if it differs, or a comment.

SMILES | CHX counter | Sm TGR block | Shiga inhibitor | FMDV antiviral
COc1cc(OC)cc(N2C(=O)CSC23C(=O)Nc2ccccc23)c1 (stereo not given) | · | 0% | · | -10%
CC(C)OCCCNC(=O)CCCn1c(SCC(=O)c2ccc(Br)cc2)nc2c(sc3ccccc32)c1=O | · | -4% | · | -4%
COc1ccc(SCC(c2ccccc2)N2CCN(CC(C)C)CCC2=O)cc1 (stereo not given) | 9 | · | -5 | ·
Cc1ccc(NC(=O)C2CCCN(c3ncnc4onc(C)c34)C2)cc1Cl (stereo not given) | · | 3% | · | 20µM*
COC(=O)NC(=C(Cl)Cl)S(=O)(=O)c1ccccc1 | 82* | ? | 128* | 28µM*
Cc1ccc(C(=O)N2CCC(C)CC2)cc1C | 17* | ? | 35* | ·
CCOC(=O)CSC1=NC(=O)/C(=C\c2ccc(Cl)cc2)S1 | 34* | 3.5µM* | 104* | 18µM*
CC(C)c1ccc(NC(=O)c2cc3c(s2)-c2ccccc2SC3)cc1 | · | 12% | · | -2%
CCOc1ccc(C(=O)O/N=C(\N)c2ccccn2)cc1OCC | 52* | -22% | 85* | 26%
Cc1c(C(=O)Nc2cccc(C#N)c2)sc2nc3n(c(=O)c12)CCCCC3 | · | 5.6µM* | · | -13%
CCC(C(=O)OC)n1cnc2c(nnn2-c2ccc(OC)cc2)c1=O (stereo not given) | 8 | -34% | -1 | 16%
COC(=O)N1CCCCC1c1cc(C(=O)Nc2ccc3c(c2)OCO3)no1 (stereo not given) | · | · | · | 13%
COc1cc(/C=N/NC(=O)NC2CCCCC2)cc(OC)c1O | -3 | -19% | 14 | -8%
CC(C)=CC(=O)Nc1nnc(C(C)C)s1 | 46* | 0% | 53 | 36%
O=C(CC(c1cccs1)N1Cc2ccccc2C1=O)Nc1cccc(F)c1 (stereo not given) | · | 6% | · | 0%
CC(=O)Nc1ccc2c(c1)ncn2-c1ccccc1 | 49* | 1% | 56* | 56%
CC1N/C(=C\C(=O)c2ccccc2)N(O)C1(C)C (stereo not given) | 37* | 1% | 76* | 11%
COc1ccccc1N1CCN(C(=O)c2cnn(-c3ccc(C)c(C)c3)c2C2CCN(C(=O)OC(C)(C)C)CC2)CC1 | · | 6% | · | -26%
CCC(=O)Nc1nc(C)c(-c2csc(Nc3cccc(O)c3)n2)s1 | 36* | -18% | 50* | -14%
Cc1ccc(NC(=O)CN2C(=O)S/C(=C\c3ccc(-c4cccc(C(=O)O)c4C)o3)C2=O)cc1C | 8 | -11% | -1 | -2%
CC(=O)n1c2ccccc2c2nc(NC(C)C)sc21 | 16* | 5%[11.4 µM] | 22 | 31%
COC(=O)C1CCN(C(=O)c2cc(-c3ccco3)nc3ccccc23)CC1 | · | · | · | -5%
COc1cc(/C=N/OCC(=O)Nc2cc(C)cc(C)c2)ccc1OCc1ccc(Cl)cc1 | 92* | 7% | 107* | 24%
Cc1[nH][nH]c(=O)c1N=Nc1ccc(F)cc1 | 5 | ? | 5 | -2%
COc1ccc(CCN(/C=C2\Sc3ccccc3C2=O)C(C)=O)cc1OC | 42* | -20% | 91 | 6%
SMILES | CHX counter | Sm TGR block | Shiga inhibitor | FMDV antiviral
CSc1cccc(NC(=O)N2CCN(S(=O)(=O)c3ccc4c(ccn4C)c3)CC2)c1 | · | -1% | · | -6%
CC(=O)Nc1ccc(-c2nnc(SCc3ccc(C)cc3)n2C)cc1 | -5 | -11% | -5 | 8%
N#CC(=C=[N-])c1nc2ccccc2nc1-[n+]1cccc(NC(=O)c2ccccc2)c1 | -1 | 40µM* | -14 | 10%
O=C(COC(=O)c1ccc(Cl)cc1[N+](=O)[O-])NNC(=O)c1cccs1 | · | 56µM* | · | 2%
O=C1N(Cc2cccnc2)C[C@@H]2C[C@@H](c3ccc4nsnc4c3)N3CCC[C@@]123 | -1 | -32% | -2 | 3%
COc1ccc(NC(=O)C2CCC(C(C)(C)C)CC2)cc1S(=O)(=O)N1CCOCC1 (stereo not given) | · | 40µM* | · | ?
S=C(Nc1ccccc1)c1nc2ccccc2s1 | 56* | 5% | 83* | 71%
N#C/C(=C(/O)CCl)c1nc2ccccc2[nH]1 | 7 | 25µM* | -3 | 35µM*
CCOc1ccc(Nc2cc(C)nc(N3CCOCC3)n2)cc1 | -5 | 1% | -5 | -8%
Cc1ccc(C(=O)c2c[nH]cc2-c2ccccc2)cc1 | 17* | 2% | -32 | 5%
Cc1ccc(S(=O)(=O)/N=C(/NC(=S)Nc2ccccc2)c2ccccc2)cc1 | 30* | 0% | 73* | 34%
Cc1ccn2cc(-c3ccc(S(=O)(=O)N4CCOCC4)cc3)nc2c1 | 48* | -19% | 47 | ·
Cc1ccc(S(=O)(=O)CNC(=O)c2ccccc2)cc1 | 5 | 20µM* | -18 | -20%
CCC(=O)Nc1nc2ccccc2n1CCN1CCOCC1 | -2 | -5% | -4 | -5%
Cn1nnc2c(NCc3ccccc3Cl)ncnc21 | · | 12% | · | -6%
Cc1cc(COc2ccccc2OCc2cc(C)no2)on1 | 0 | 1% | -2 | -8%
COc1ccc(C)cc1-n1nnnc1SCc1cc(=O)n2cc(C)ccc2n1 | 3 | 0% | 26 | 16µM*
Cc1cc2nc(-c3ccc[nH]c3=O)n(Cc3ccccc3F)c2cc1C | 38* | 31% | 43* | 20%
COc1cccc(NC2=C(NCCO)C(=O)c3ccccc3C2=O)c1 | 11* | -5% | · | -10%
O=C1c2ccccc2CN1CCNC(=S)NC1CCCCC1 | 31* | 12% | 45* | 70%
Cc1cccc(C(=O)N2CCCC(c3nc(-c4ccc(C)o4)no3)C2)c1 (stereo not given) | 42* | -22% | 113* | 21%
CCOC(=O)c1ccc(NC(=O)CSc2nc3ncccc3[nH]2)cc1 | 23* | -11% | 16* | ?
COc1ccc(NC(=O)c2c(-c3ccc(C)cc3)nnc3ccccc23)c(OC)c1 | · | 0% | · | 3%
CCc1ccc(CCC(=O)Nc2ccc(Cl)cc2)o1 | 18* | 5% | 24 | 0%
Cc1cccc2sc(NC(=O)C3CCCO3)nc12 (stereo not given) | 32* | -16% | 111* | ·
SMILES | CHX counter | Sm TGR block | Shiga inhibitor | FMDV antiviral
Cc1cc(C)n(C(=O)CCC2COc3ccccc3O2)n1 (stereo not given) | 11* | -3% | 35 | -4%
Cc1c(C(=O)N2CCCCC2)sc2ncnc(NCCc3ccccn3)c12 | · | · | · | -18%
COc1ccc(N=Nc2c(C)[nH][nH]c2=O)cc1 | 35* | 8% | 103* | 37%
NNC(=O)c1[nH]c(-c2ccccc2)cc1-c1ccccc1 | -2 | 0% | -11 | 4%
Cc1nc(CC(=O)Nc2nccs2)cs1 | -2 | 11% | -16 | 2%
Cc1nc2cc(C(=O)NCCC3=CCCCC3)ccc2n1-c1ccc(Br)cc1 | · | 12% | · | -20%
CCc1c(C)c(C#N)c2nc3ccccc3n2c1NC | -3 | 14% | -5 | -20%
Cc1ccc2oc(C(=O)Nc3nc(-c4ccc(F)cc4)ns3)c(C)c2c1 | · | 4% | · | -3%
